Test results reported in PubChem BioAssay (Tox21).
Calls of active or inactive are those of the source. Unless noted, calls come from the whole dose curve; as a rule, active = well fitted curve in the direction sought with a large enough effect in the repeat runs; inconclusive = weak or mixed curves; inactive = no such curve, though single readings can be large; an effect the other way counts as inactive or inconclusive.

Tests used:
[1] = qHTS assay for small molecules that induce genotoxicity in human embryonic kidney cells expressing luciferase-tagged ATAD5 (AID 651632); note: nearly all actives have a fitted effect of over 15% in size
In short: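 ATAD5-luc HEK293T, 2,000 cells/well; cpd or DMSO pin-transferred; 16 hr, 37C/5% CO2; Amplite 30 min RT; luminescence.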

[2] = qHTS assay for small molecules that induce genotoxicity in human embryonic kidney cells expressing luciferase-tagged ATAD5 - cell viability (AID 651634; calls by dose curve; note: nearly all actives have a fitted effect of over 25% in size; note: potency is the fitted concentration of half-maximal effect)
In short: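 Fluorescence from CellTiter-Fluor, reporting protease activity within live cells, served as the viability read-out. HEK293T cells carrying luciferase-tagged ATAD5 had been treated with compound for 15.5 hr at 37C.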

[3] = qHTS assay for small molecule disruptors of the mitochondrial membrane potential (AID 720635); note: potency is the fitted concentration of half-maximal effect
In short: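 HepG2 cells (2,000/well) attached overnight at 37C, then took compound for 1 hr at 37C, 5% CO2. Mito-MPS dye was added for 30 min; fluorescence was read at 490/535 nm (monomers) and 540/590 nm (aggregates).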

[4] = qHTS assay to test for compound auto fluorescence at 535 nm (green) in HEK293 cells (AID 720680)
[5] = qHTS assay to test for compound auto fluorescence at 460 nm (blue) in HepG2 cell free culture (AID 720685)
In short: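 Compound (23 nL) or DMSO pinned into cell-free MEM with 10% FBS; blue fluorescence read at 405/460 nm excitation/emission, expressed as auto-fluorescence equivalency to triamterene.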

[6] = qHTS assay for identifying genotoxic compounds that show differential cytotoxicity against isogenic chicken DT40 cell lines with known DNA damage response pathways - Rev3 mutant cell line (AID 743014); note: nearly all actives have a fitted effect of over 55% in size; note: potency is the fitted concentration of half-maximal effect
[7] = qHTS assay for identifying genotoxic compounds that show differential cytotoxicity against isogenic chicken DT40 cell lines with known DNA damage response pathways - Rad54/Ku70 mutant cell line (AID 743015); note: nearly all actives have a fitted effect of over 60% in size; note: potency is the fitted concentration of half-maximal effect
[8] = qHTS assay to identify small molecule antagonists of the androgen receptor (AR) signaling pathway - cell viability counter screen (AID 743033; note: nearly all actives have a fitted effect of over 45% in size; note: potency is the fitted concentration of half-maximal effect)
[9] = qHTS assay to identify small molecule antagonists of the thyroid receptor (TR) signaling pathway - cell viability counter screen (AID 743064); note: nearly all actives have a fitted effect of over 50% in size; note: potency is the fitted concentration of half-maximal effect
In short: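 Same-well viability check: GH3.TRE-Luc cells stimulated with 1 nM T3 alongside test compound for 23.5 h, followed by CellTiter-Fluor fluorescence.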

[10] = qHTS assay to identify small molecule antagonists of the thyroid receptor (TR) signaling pathway (AID 743065); note: nearly all actives have a fitted effect of over 55% in size; note: potency is the fitted concentration of half-maximal effect
In short: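 GH3.TRE-Luc rat pituitary cells carrying two TR response elements driving luciferase were plated for 4 h, given compound plus 1 nM T3 (final), and incubated 23.5 h at 37 C. ONE-Glo luminescence measured reporter inhibition; CellTiter-Fluor fluorescence tracked cytotoxicity.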

[11] = qHTS assay to identify small molecule antagonists of the estrogen receptor alpha (ER-alpha) signaling pathway - cell viability counter screen (AID 743074; calls by dose curve;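 note: HEK293 cells carrying ER-alpha-UAS-bla reporter stimulated with 17beta-estradiol; nearly all actives have a fitted effect of over 45% in size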; note: potency is the fitted concentration of half-maximal effect)
[12] = molecular target: Estrogen receptor (Homo sapiens) (UniProt P03372); assay: qHTS assay to identify small molecule agonists of the estrogen receptor alpha (ER-alpha) signaling pathway (AID 743075; calls by dose curve;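 note: HEK293 GripTite cells with ER-alpha and UAS-driven beta-lactamase reporter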; note: potency is the fitted concentration of half-maximal effect)
[13] = molecular target: Nuclear receptor subfamily 1 group I member 2 (Rattus norvegicus) (UniProt Q9R1A7); assay: Rat pregnane X receptor (rPXR) activation by small molecules, qHTS assay (AID 1346983); details: rPXR luciferase reporter cells, One-Glo luminescence, 24 h; max activation: active compounds read high; note: nearly all actives have a fitted effect of over 20% in size; note: potency is the fitted concentration of half-maximal effect
In short: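 Cell-based rPXR luciferase reporter assay, 2,000 cells per well, rested 5hr at 37 C before compound addition in DMSO, then 24 hr at 37 C. One-Glo reagent was added and luminescence read after 30 min at room temperature.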

[14] = molecular target: Nuclear receptor subfamily 1 group I member 2 (Homo sapiens) (UniProt O75469); assay: CYP3A4 induction through human pregnane X receptor (PXR) by small molecules, qHTS assay (AID 1346984); note: nearly all actives have a fitted effect of over 40% in size
In short: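 Luminescence readout: luciferase signal after One-Glo (30 min, room temperature), following 3 h at 37C with 3uM final Luciferin-IPA P450 substrate. Cells were DPX-2 (HepG2, PXR/CYP3A4-luc co-transfected) dosed for 24 h.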

[15] = system: thyroid hormone receptor (rat, GH3 cells); assay: qHTS assay to identify small molecule agonists of the thyroid receptor (TR) signaling pathway (AID 743066; calls by dose curve)
[16] = molecular target: Estrogen receptor (Homo sapiens) (UniProt P03372); assay: qHTS assay to identify small molecule antagonists of the estrogen receptor alpha (ER-alpha) signaling pathway (AID 743069; active = well fitted curve in the direction sought with a large enough effect in the signal ratio in the repeat runs, not every such curve was filed as active; inconclusive = weak or mixed curves, or effect the other way; inactive = no such curve, though single readings can be large or run the other way; the % refers to the signal ratio)
In short: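 Estradiol-stimulated ER-alpha-UAS-bla HEK293 cells, 18 hr compound exposure at 37C. LiveBLAzer B/G substrate, 2 hr RT, fluorescence read.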

[17] = molecular target: Estrogen receptor (Homo sapiens) (UniProt P03372); assay: qHTS assay to identify small molecule agonists of the estrogen receptor alpha (ER-alpha) signaling pathway using the BG1 cell line (AID 743079); note: nearly all actives have a fitted effect of over 20% in size; note: potency is the fitted concentration of half-maximal effect
[18] = molecular target: Peroxisome proliferator-activated receptor gamma (Homo sapiens) (UniProt P37231); assay: qHTS assay to identify small molecule agonists of the peroxisome proliferator-activated receptor gamma (PPARg) signaling pathway (AID 743094; active = well fitted activation curve with a large enough effect in the signal ratio in the repeat runs, not every such curve was filed as active; inconclusive = weak or mixed curves, or effect the other way; inactive = no such curve, though single readings can be large or run the other way; the % refers to the signal ratio)
In short: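 Beta-lactamase FRET fluorescence was the read-out after a 1 h room-temperature substrate step, following 17 h compound treatment at 37C of HEK293H cells expressing a UAS-driven bla reporter responsive to PPARg.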

[19] = molecular target: Nuclear receptor subfamily 1 group I member 2 (Homo sapiens) (UniProt O75469); assay: Human pregnane X receptor (PXR) activation by small molecules, qHTS assay (AID 1346985); note: nearly all actives have a fitted effect of over 40% in size; note: potency is the fitted concentration of half-maximal effect
In short: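 DPX-2 cells (HepG2 co-transfected with a PXR response element and a CYP3A4-promoter luciferase construct) were seeded at 2,000 per well, rested 5 hr at 37C, then exposed to DMSO-dissolved compounds for 24 hr. Activation was read as luciferase luminescence.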

[20] = qHTS assay for identifying genotoxic compounds that show differential cytotoxicity against isogenic chicken DT40 cell lines with known DNA damage response pathways - wild type cell line (AID 743012); note: nearly all actives have a fitted effect of over 60% in size; note: potency is the fitted concentration of half-maximal effect
In short: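 Wild type DT40, 300 cells/well, ~0.5 h settle at 37 C/5% CO2; compounds in DMSO added by pintool; 40 h at 37 C/5% CO2; CellTiter-Glo, 30 min RT; luminescence.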
% is set by controls: 0 for no effect and ±100 for the full control effect.

Estrogen receptor (Homo sapiens), sequence (P03372 whole entry, looked up): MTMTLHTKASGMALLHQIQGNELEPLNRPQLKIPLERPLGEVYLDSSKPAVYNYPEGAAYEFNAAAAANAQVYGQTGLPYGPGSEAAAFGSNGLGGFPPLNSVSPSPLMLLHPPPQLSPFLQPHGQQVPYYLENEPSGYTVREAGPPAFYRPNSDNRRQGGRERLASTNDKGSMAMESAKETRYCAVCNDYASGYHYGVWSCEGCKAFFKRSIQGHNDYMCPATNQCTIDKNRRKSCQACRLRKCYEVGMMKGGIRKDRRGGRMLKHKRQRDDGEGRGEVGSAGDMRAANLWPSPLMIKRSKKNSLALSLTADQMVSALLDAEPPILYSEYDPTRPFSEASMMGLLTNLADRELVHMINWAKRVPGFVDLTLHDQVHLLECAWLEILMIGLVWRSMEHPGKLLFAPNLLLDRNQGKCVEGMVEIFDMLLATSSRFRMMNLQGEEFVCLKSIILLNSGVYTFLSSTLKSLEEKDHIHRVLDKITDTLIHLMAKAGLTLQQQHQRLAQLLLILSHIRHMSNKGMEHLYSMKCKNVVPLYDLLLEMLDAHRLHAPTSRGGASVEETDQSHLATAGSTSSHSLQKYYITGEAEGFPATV
Nuclear receptor subfamily 1 group I member 2 (Rattus norvegicus), sequence (Q9R1A7 whole entry, looked up): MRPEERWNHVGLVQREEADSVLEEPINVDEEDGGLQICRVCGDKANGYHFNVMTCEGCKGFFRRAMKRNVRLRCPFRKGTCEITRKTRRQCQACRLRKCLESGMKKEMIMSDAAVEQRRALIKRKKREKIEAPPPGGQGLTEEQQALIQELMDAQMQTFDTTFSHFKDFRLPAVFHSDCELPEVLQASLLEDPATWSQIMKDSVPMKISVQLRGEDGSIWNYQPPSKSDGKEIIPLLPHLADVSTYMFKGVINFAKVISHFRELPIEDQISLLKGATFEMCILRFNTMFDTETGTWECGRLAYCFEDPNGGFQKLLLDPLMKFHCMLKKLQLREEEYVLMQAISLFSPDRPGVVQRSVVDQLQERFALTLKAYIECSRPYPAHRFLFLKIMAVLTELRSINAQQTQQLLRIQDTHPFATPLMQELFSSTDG
Peroxisome proliferator-activated receptor gamma (Homo sapiens), sequence (P37231 whole entry, looked up): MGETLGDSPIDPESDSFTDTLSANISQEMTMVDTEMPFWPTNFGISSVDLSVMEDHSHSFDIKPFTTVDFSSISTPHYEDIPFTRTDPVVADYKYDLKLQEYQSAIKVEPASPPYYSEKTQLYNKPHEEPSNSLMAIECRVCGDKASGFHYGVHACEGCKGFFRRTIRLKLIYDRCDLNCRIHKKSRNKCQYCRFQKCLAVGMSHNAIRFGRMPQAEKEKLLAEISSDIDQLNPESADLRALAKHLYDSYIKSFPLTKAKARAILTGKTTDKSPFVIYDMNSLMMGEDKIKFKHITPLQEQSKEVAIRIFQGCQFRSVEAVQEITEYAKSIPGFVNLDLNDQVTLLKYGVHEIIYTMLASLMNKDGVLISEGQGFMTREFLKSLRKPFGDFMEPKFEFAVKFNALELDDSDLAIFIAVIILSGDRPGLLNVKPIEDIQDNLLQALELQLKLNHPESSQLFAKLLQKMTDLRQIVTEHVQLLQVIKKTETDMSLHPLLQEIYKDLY

Oc1cccc[c]1[Hg][Cl]
active: Potency [2] 4.22 µM | Potency [3] 11.1 µM | Potency [6] 0.75 µM | Potency [7] 0.473 µM | Potency [8] 10.7 µM | Potency [9] 0.841 µM | Potency [10] 0.473 µM | Potency [11] 21.3 µM | Potency [12] 6.01 µM [inconclusive]
inactive: Potency [1] | Potency [4] | Potency [5] | max activation [13] -19.4% | Potency [14]

C[N+]1(C)[C@@H]2CC[C@H]1CC(OC(=O)c1c[nH]c3ccccc13)C2 (some centres undefined)
inactive: Potency [1] | Potency [2] | Potency [3] | Potency [4] | Potency [5] | Potency [7] | Potency [8] | Potency [9] | Potency [10] | Potency [15] | Potency [16] | Potency [11] | Potency [12] | Potency [17] | Potency [18] | Potency [14] | Potency [19]

O=C(C[C@@H]1NCCC[C@H]1O)Cn1cnc2cc(Br)c(Cl)cc2c1=O
inactive: Potency [1] | Potency [4] | Potency [5] | Potency [20] | Potency [6] | Potency [7] | Potency [8] | Potency [15] | Potency [16] | Potency [11] | Potency [12] | Potency [17] | Potency [14] | Potency [19]

C/C(=C\c1csc(C)n1)[C@@H]1C[C@@H]2O[C@]2(C)CCC[C@H](C)[C@H](O)[C@@H](C)C(=O)C(C)(C)[C@@H](O)CC(=O)O1
inactive: Potency [1] | Potency [4] | Potency [5] | Potency [15] | Potency [16] | Potency [17] | Potency [18] | Potency [14]
active: Potency [6] 0.0024 µM | Potency [7] 0.0038 µM | Potency [9] 0.0038 µM | Potency [10] 0.0106 µM | Potency [13] 10 µM | Potency [19] 7.94 µM

CCN1C[C@]2(COC)[C@H](O)C[C@H](OC)[C@@]34[C@@H]5C[C@@]6(O)[C@H](OC(=O)c7ccccc7)[C@@H]5[C@@](OC(C)=O)([C@@H]([C@H](OC)[C@H]23)[C@@H]14)[C@@H](O)[C@@H]6OC
inactive: Potency [1] | Potency [2] | Potency [3] | Potency [5] | Potency [20] | Potency [6] | Potency [7] | Potency [8] | Potency [9] | Potency [10] | Potency [15] | Potency [16] | Potency [11] | Potency [12] | Potency [17] | Potency [18] | max activation [13] -1.75% | Potency [19]

CC(C)CCC(=O)O[C@H]1CC[C@H]2[C@@H]3CCC4=CC(=O)CC[C@]4(C)[C@H]3CC[C@]12C
inactive: Potency [1] | Potency [4] | Potency [6] | Potency [7] | Potency [8] | Potency [15] | Potency [11] | Potency [18] | max activation [13] 2.99% | Potency [14] | Potency [19]
active: Potency [20] 7.5 µM | Potency [9] 33.5 µM | Potency [10] 29.8 µM | Potency [12] 4.77 µM [inconclusive] | Potency [17] 0.0668 µM

CC(N)Cc1ccc(O)cc1 (centres undefined)
inactive: Potency [1] | Potency [2] | Potency [4] | Potency [5] | Potency [6] | Potency [7] | Potency [9] | Potency [10] | Potency [15] | Potency [16] | Potency [11] | Potency [12] | Potency [17] | Potency [18] | Potency [14] | Potency [19]
